“And” between values parts separate entries of the source, which are not always exact repeats. Equal entries are not always repeated. Structures can show the parent of a compound that is named as a salt.
Tests used:
Experiment in all cases: cell viability relative to vehicle control; higher = less cytotoxic
Conditions in all cases: 10 µM
K562 = test system: K562
Method in brief: (§1)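 Screening covered the Selleck bioactive, kinase and epigenetic probe libraries, less identity-inconsistent compounds, on CRISPR-edited mutant clones and isogenic wild-type clones of four leukaemia lines. Cells, at 2000 per well in 50 µL medium, received a single 10 µM acoustically dispensed dose. After 48 h the supernatant was removed and CellTiter-Glo luminescence was read. Viability was analysed in Genedata Screener as percent of the on-plate vehicle control.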

MARIMO = test system: MARIMO
Method in brief: as §1

MOLM14 = test system: MOLM14
Method in brief: as §1

OCI-AML2 = test system: OCI-AML2
Method in brief: as §1

SMILES	cell viability (K562; SRSF2 genotype: SRSF2 P95H/wt)	cell viability (K562; SRSF2 genotype: SRSF2 wt/wt)	cell viability (MARIMO; SRSF2 genotype: SRSF2 P95H/wt)	cell viability (MARIMO; SRSF2 genotype: SRSF2 wt/wt)	cell viability (MOLM14; SRSF2 genotype: SRSF2 P95H/wt)	cell viability (MOLM14; SRSF2 genotype: SRSF2 wt/wt)	cell viability (OCI-AML2; SRSF2 genotype: P95H/wt)	cell viability (OCI-AML2; SRSF2 genotype: wt/wt)
C=C[C@]1(C)C[C@@H](OC(=O)CSCCN(CC)CC)[C@]2(C)[C@H](C)CC[C@]3(CCC(=O)[C@H]32)[C@@H](C)[C@@H]1O [Tiamulin fumarate]	85.7% and 84.7%	89.8%	93.4%	91.3%	94.2%	93.7%	88.6%	96.6%
CO/N=C(\C(=O)N[C@@H]1C(=O)N2C(C(=O)[O-])=C(C[n+]3cccc4c3CCCC4)CS[C@H]12)c1csc(N)n1 [Cefquinome sulfate]	103% and 99.9%	91%	87.5%	100%	86.3%	95.5%	93.9%	91.6%
Cc1[nH]c(/C=C2\C(=O)Nc3ccc(S(=O)(=O)Cc4c(Cl)cccc4Cl)cc32)c(C)c1C(=O)N1CCC[C@@H]1CN1CCCC1	0.5% and 0.24%	81.8%	76.3%	87.6%	42%	46.8%	0.12%	0.09%
CC(/C=C1\SC(=S)N(CC(=O)O)C1=O)=C\c1ccccc1 [Epalrestat]	99.9% and 110%	107%	104%	102%	106%	103%	102%	95.3%
Clc1ccc(C(c2ccccc2Cl)C(Cl)Cl)cc1 (stereo not drawn) [Mitotane]	91.2% and 89.1%	87.6%	83%	106%	90.8%	84.8%	93.7%	107%
OC[C@H]1O[C@@H](Oc2cc(O)cc(/C=C/c3ccc(O[C@@H]4O[C@H](CO)[C@@H](O)[C@H](O)[C@H]4O)cc3O)c2)[C@H](O)[C@@H](O)[C@@H]1O [Mulberroside A]	94.5% and 95.1%	98.2%	95.3%	101%	97.3%	97.6%	97.1%	105%
Cn1nc(C(C)(C)C)cc1C(=O)N[C@@H](Cc1cccc(Cl)c1)C(=O)NCC#N [Cathepsin Inhibitor 1]	93.5% and 89.9%	83.2%	93.1%	100%	92.4%	98.4%	97.8%	95.9%
CC(C)(C)C#Cc1cc(N(C(=O)[C@H]2CC[C@H](C)CC2)[C@H]2CC[C@H](O)CC2)c(C(=O)O)s1 [Lomibuvir (VX-222, VCH-222)]	108% and 102%	107%	113%	115%	109%	106%	124%	120%
CCCN1CCCC[C@H]1C(=O)Nc1c(C)cccc1C [Ropivacaine HCl]	91% and 94.8%	94.2%	99.7%	89%	95%	95.4%	98%	95.6%
CCCCOCc1ccc(O)c(OC)c1 [Vanillyl Butyl Ether]	98.9% and 92.9%	101%	97.6%	106%	98.8%	101%	93.1%	109%
CC(C)OC(=O)C(C(=O)OC(C)C)=C1SC=CS1 [Malotilate]	92.5% and 94.4%	93.6%	76.5%	83.6%	89.5%	99.4%	85%	88.8%
CC1=C(/C=C/C(C)=C/C=C/C(C)=C/C(=O)O)C(C)(C)CCC1 [All-trans Retinoic Acid (Tretinoin)]	88.7% and 90.3%	93%	68.7%	73.6%	54.2%	75.3%	11.3%	37.4%
CC1(C)CC[C@]2(C(=O)O)CC[C@]3(C)C(=CC[C@@H]4[C@@]5(C)CC[C@H](O)C(C)(C)[C@@H]5CC[C@]43C)[C@@H]2C1 [Oleanolic Acid (Caryophyllin)]	96.5% and 91.2%	87.9%	80.7%	82.8%	85.6%	94.7%	66.8%	82.7%
Cc1nc(N)sc1-c1ccnc(Nc2ccc(N3CCOCC3)cc2)n1	59.9% and 67.6%	64.5%	40.8%	44.3%	5.52%	4.7%	9.4%	13.7%
COc1ccc(CC2c3cc(OC)c(OC)cc3CC[N+]2(C)CCC(=O)OCCCCCOC(=O)CC[N+]2(C)CCc3cc(OC)c(OC)cc3C2Cc2ccc(OC)c(OC)c2)cc1OC (stereo not drawn) [Atracurium besylate]	90% and 97.2%	87.9%	87.3%	84.9%	75%	97.1%	115%	108%
COc1ccc2cc1Oc1ccc(cc1)C[C@H]1c3cc(c(OC)cc3CCN1C)Oc1c(O)c(OC)cc3c1[C@H](C2)N(C)CC3 [Fangchinoline]	5.78% and 5.22%	5.07%	12.1%	1.57%	0.48%	0.53%	0.4%	0.56%
CNC(=O)c1cccc(-c2ccc3c(N4CCOC[C@@H]4C)nc(N4CCOC[C@@H]4C)nc3n2)c1 [Vistusertib (AZD2014)]	44.8% and 43.3%	38.4%	60.8%	48.5%	35.1%	28.9%	29.2%	28.8%
Cc1cc(=O)oc2cc(O)ccc12 [4-Methylumbelliferone (4-MU)]	107% and 96.8%	99.6%	98.5%	96.7%	102%	102%	100%	99.9%
Cc1c(CN2CCN(C(=O)[C@H](C)O)CC2)sc2c(N3CCOCC3)nc(-c3cnc(N)nc3)nc12 [Apitolisib (GDC-0980, RG7422)]	43.1% and 43.8%	38.9%	39.7%	33.8%	21.7%	21.6%	5.46%	14.5%
Cc1cc(C2CCCCC2)n(O)c(=O)c1 [Ciclopirox (Penlac)]	54.8% and 52%	42.2%	14.8%	21.8%	7.11%	2.18%	15.5%	16.3%
COc1cc(C(=O)OCCCCNC(=N)N)cc(OC)c1O [Leonurine]	105% and 99%	95.2%	98.4%	112%	95.2%	104%	94.4%	107%

From the supplement of paper PMC10981050
